Experimental data published in PubChem BioAssay AID1508600 (Functional Genomics Laboratory (NCATS/FGL), 2020).
In all, about 53,000 sequences went through this assay and about 3,700 (7%) were called active. This excerpt belongs to a sample that is enriched for actives. Unmarked numbers belong to inactive results.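 Rule for the calls: active = gene knockdowns whose robust z-score for IL-1 alpha signal is at least 2 or at most -2, so actives lie on both sides; inactive = the rest.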

Test: Components of the Cytosolic LPS Sensing Pathway: Gene Identification via Genome-wide siRNA Screen;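 note: robust z of the log signal after scaling to non-targeting control siRNA wells of the plate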
Details: RAW264.7 macrophages, IL-1a HTRF, actives lie on both sides, screened at 100 nM (by protocol), cells primed 5 h with Pam3CSK4 first
In short: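 RAW264.7; siRNA 100 nM final, RNAiMAX, 48h 37 degrees C; Pam3CSK4 5 h; LipidA + TransIT-TKO 24 h; IL-1a HTRF; CellTiter-Glo viability; robust z vs negative-control median.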

Sequence | z-score
GGAAGUAACCACAUCCUAUTT against Epn2 | -0.628
GGACAUUGUUGUCCAAACUTT against Sptb | -2.24 (active)
GGAGCAACAACUUAAAUGUTT against Slc16a4 | 1.18
CCAGUCAUUGUGCUUGUUATT against Sox12 | 0.929
GCCACUACUACAUCAAUGUTT against Mall | 1.24
CCGCAUUUCAGACAUAGGCTT against Olfr248 | -0.729
GGCCAAACUGGAUUACUUATT against Tmprss11c | 1.26
GACCUACCAGAUGAAGGUCTT against Vmn1r28 | 0.29
GGUUUUAAUUUCAACUGUCTT against Tpp1 | -0.468
GCAUUCAUCAAAUUUACAGTT against Prrg4 | -0.67
GGAACAGCGGCUAACUUAUTT against Asic4 | 1.4
GGAAUCCUUGGACCUGAGGTT against Tnni3 | -2.11 (active)
GGAGUUACCUUUCGAUAGGTT against Exoc5 | 0.648
GCUACCUCUGACGACCAAGTT against Slc23a3 | 1.11
GGACUCAGAAGAAAUGGACTT against Osbpl6 | 0.109
GGUCUCCAUCACAUUCAAGTT against BC024139 | 1.19
GGAGACAUUCACUGUCUUCTT against Ephb4 | -0.322
GGAGAAUGAACAGACAGAGTT against Slc39a14 | -2.06 (active)
GCUGUUUCCCAGAGAAGAATT against Defb2 | -0.814
CCGUUUUGAACCAUAAAAATT against Zfp7 | -0.873
GUAUUAUAGACACCUUGCATT against Phip | -0.835
GGUCACGAUGUAGCACGCUTT against Mtg1 | 0.996
GGGUGUCUUACACCUUACATT against Sertad2 | -1.48

Sequence | z-score
CCCACCAGAUUUCUACACCTT against Vsig2 | -2
GGUGCUGAUUGACCUAACATT against Wdtc1 | -2.24 (active)
GGAAAAAGUGCAUUUAUGUTT against Prpf40a | -1.16
GCAUACCCUAUUUAGUUUUTT against Gpr33 | -0.00896
GCCCAAGAAUGUGCCUUAUTT against Olfr1278 | -0.578
GGCGGCACGUUCACCUAAATT against Rnps1 | 1.86
GGAUUCAAUUUUUUGCCAUTT against Pbdc1 | -1.74
GGAUCUCCCUCUAAAUAUUTT against Hsp90aa1 | -0.138
GGAAUUUUGGUAGGUUUUATT against Tlcd4 | 1.36
GGCAUUGGAAGAUGCACAGTT against Scp2 | 0.431
GGAAAUUGUGGACAUGAUCTT against Sult1c1 | -3.27 (active)
GGUAAGAGGAUGGACACAATT against Chst1 | 1.08
GGAGAGUCCAGUUUCCAUUTT against Rnf113a1 | 1.44
GGUCUUUCAAGUUGCAUACTT against Lama1 | 0.491
GGUAUUUCGAAACCUCCGUTT against H2-Q10 | 2.01 (active)
GGAUGUUGGUACUUUUUGATT against Pwp1 | -0.254
GGUGCUGUUUAAAACACAGTT against Aurka | 1.25
GGCUUAUGUCACCAACUUGTT against Pxdc1 | -0.533
CCAUUGAAUCAGUUGAAGUTT against Slc5a7 | 1.21
GGUGGAGAAGAAAUCUAAGTT against Eif4g1 | -0.344
GGAACUCACCCUCAGCUUGTT against Tmem260 | 0.313
GCAGCUAACUCCAAGUCAGTT against Tfam | -1.42
GGAGUUUUGGGUGAUGAUATT against Olfr974 | -2.41 (active)

Sequence | z-score
CCCGCUUGUUCUGAUGAUATT against 2310039H08Rik | -2.26 (active)
GGUGGAAAGAGAGAGCUACTT against Slc12a7 | 0.458
GGCUCAAAACCACACCACUTT against Olfr477 | -2.75 (active)
GGCAUCUUAUUUCUUGUUATT against Tbkbp1 | -0.56
GGAGACAUGCAAUGAACUUTT against Ica1l | 1.02
GGAUCCUAGCCUUUUAUCATT against Cep70 | -1.11
GGGCUCCUGGUUUAGUAAUTT against Zfp59 | 1.04
GGUUUAUUGUAAUGGCUAATT against Olfr1271 | 0.452
GGUAACUCUCCUUAGCCAGTT against Klk10 | -0.0493
GGCUCUUACUUCAUCACUATT against Casp4 | -1.9
GGAAGAAGACACAAAAAAUTT against Rcan3 | 3.53 (active)
GGACAAGAAUUGGAACAAATT against Zfp84 | 1.43
GGCCUAUCUUCUUUACAUATT against Ctbs | 0.348
CGCCGCACAGUUAAUGCUUTT against Mettl17 | 0.973
GGAGAUGUACCACAAUGCCTT against Prss29 | -0.128
GGAAACCUGAUGAUCUUUUTT against Olfr421-ps1 | -1.27
GAUGUUCUUUGUCCACAUGTT against Olfr666 | -0.325
GCCAUAGAAGUAGAAGUAGTT against Rbmx2 | -2.29 (active)
CGAGAUGUACCUUGAUACUTT against Idh3a | 1.44
CCCUAGAGAUGGUGGGUCUTT against Olfr934 | -0.484
GGAGAGCUGGAACAAUAGCTT against Bcl2l2 | 2.26 (active)
GGUUUAGGGUCAAGAUAUUTT against Ttf2 | -1.39
GCUUGUCUCACACAGCUCUTT against Olfr401 | -3.11 (active)
